From PubChem
Hits are enriched below; roughly 4% of the tested compounds scored in any of these assays.
KKLEB cytotox: cytotoxicity in KKLEB CF airway cells, primary screen, cytotoxicity control for CF NF-kB inhibitor project, cell-based, uHTS, fluorescence assay plates | KKLEB CF airway cells viability, ATPlite luminescence, overnight; stronger effect = lower value; cells stimulated with P. aeruginosa culture filtrate | activity change (cytotoxicity), % at 5 µM | hit rate 0.36% among 360,000;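 active = corrected activity change at or below -50% at 5 µM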
HIF-2a block: HIF-2a reporter inhibitors, primary screen, luminescence, 786-0 RCC cells | 786-0 RCC cells HIF-2a reporter, luciferase luminescence, overnight | inhibition, % at 18.8 µM | hit rate 0.72% among 360,000;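 active = inhibition of the luminescence signal of 40% or more relative to plate controls, in a single-dose primary screen at 18.75 µM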
Peg3 prom inh-1: Peg3 promoter-driven luciferase inhibitors, primary screen, cell-based, HeLa, luciferase luminescence. HeLa PEG-Prom luciferase reporter, overnight. inhibition, % at 20 µM. hit rate 1.7% among 360,000. AID 588405, 2011;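 active = inhibition of at least 50% at 20 µM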
TROY NFkB inh: inhibitors of TROY-driven NF-kB signaling, primary screen, Q293 LMP1-TROYcd cells, NF-kB luciferase, uHTS; inhibition, % at 10 µM; AID 1347056, 2019; hit rate 0.98% among 360,000; Q293 LMP1-TROYcd NF-kB luciferase reporter, 4 h;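 active = compounds whose plate-normalised and pattern-corrected inhibition of the luciferase reporter signal at the single screening dose is 50% or more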
CF NFkB block: inhibitors of PAF-induced NF-kB signaling, primary screen, cell-based, GFP fluorescence, uHTS; KKLEB NF-kB-GFP reporter, GFP fluorescence overnight; inhibition, % at 5 µM; hit rate 0.86% among 360,000;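 active = at least 50% inhibition at 5 µM, scaled per plate between neutral and stimulator controls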;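 note: PAF is a Pseudomonas aeruginosa culture filtrate used as stimulus; plate controls were PAF-stimulated DMSO wells for no effect and unstimulated DMSO wells for full effect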
TWEAK-Fn14 inh: inhibitors of TWEAK-Fn14 signaling, primary screen, luciferase reporter cells, uHTS. TWEAK-stimulated Fn14 reporter cells, luciferase luminescence, 8 h. inhibition, % at 10 µM. hit rate 2% among 360,000; in the data active = inhibition above about 50%
Peg3 prom inh-2: Peg3 promoter reporter inhibitors, retest, confirmation, cell-based, HeLa, luciferase reporter, single concentration | shares compounds with Peg3 prom inh-1 | HeLa PEG-Prom luciferase reporter, luminescence, overnight | inhibition, % at 20 µM | hit rate 84% among 1,300;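 active = at 20 µM dose, 40% or more inhibition averaged across four replicates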
* marks the source's active call; other numbers are inactive results; . = not tested or not shown.

SMILES	KKLEB cytotox	HIF-2a block	Peg3 prom inh-1	TROY NFkB inh	CF NFkB block	TWEAK-Fn14 inh	Peg3 prom inh-2
CCOC(=O)N1CCN(S(=O)(=O)c2ccc(C(=O)Nc3nc4ccc(F)cc4s3)cc2)CC1	-38.4	-1.0	54.5*	7.0	39.1	22.4	-6.5
CCOc1ccccc1N(CC(=O)Nc1ccc(OC)cc1)S(=O)(=O)c1ccccc1	1.9	29.4	9.1	-15.0	-6.2	9.7	.
COc1ccc(C(=O)OC(C)CN2CCOCC2)cc1OC (configuration not stated)	1.1	6.3	12.1	-6.4	-5.3	0.2	.
Cc1cc(Sc2ncnc(N)c2[N+](=O)[O-])ncn1	4.6	15.8	105.9*	12.9	66.0*	51.1*	99.5*
Cc1cccc(OCC(=O)NCC(=O)N/N=C/c2cc(Br)cc(Br)c2O)c1	-0.4	14.2	57.3*	27.5	8.6	7.1	63.3*
CCN(CC)C(=O)CSc1n[nH]c(=O)n1CCc1ccccc1	-2.0	13.2	15.3	1.6	5.1	7.3	.
O=C(CCn1cnc(-c2ccccc2)c1-c1ccccc1)N/N=C/c1ccccc1O	-1.2	22.0	55.6*	20.8	17.4	32.7	69.7*
N#Cc1cccnc1Nc1cccc(Cl)c1	-6.1	-34.6	-27.0	-22.6	-6.2	4.6	.
COc1ccc(N2CC(NS(=O)(=O)c3cccs3)CC2=O)cc1 (configuration not stated)	0.1	4.6	-5.6	-4.7	24.6	2.2	.
Cc1ccc(N2CC(C(=O)Nc3nccs3)CC2=O)cc1Cl (configuration not stated)	-31.6	-64.6	89.7*	3.8	45.0	20.4	94.2*
OC(c1ccccc1)c1ncc(-c2cccc(F)c2)[nH]1 (configuration not stated)	-37.0	-92.6	-59.3	-38.5	7.1	-7.0	.
COc1ccc(Nc2ncnc3ccc(Br)cc23)cc1OC	-11.4	21.8	6.7	6.7	47.6	5.8	.
Cc1ccc(C(=O)N2CC=C(c3ccccc3)CC2)s1	12.7	-160.0	-108.8	-55.5	-37.6	-32.5	.
O=C1/C(=C/c2ccccc2)CCc2ccc(Cl)nc21	4.0	12.0	76.4*	20.8	-3.7	72.3*	10.8
O=C(CCl)N1c2ccccc2Sc2ccc3ccccc3c21	-21.9	31.7	106.9*	9.4	25.9	3.4	100.1*
Cc1ccc(-n2[nH]c(C)c(/C=N/c3cccc(C)n3)c2=O)cc1	14.6	-48.4	-16.8	-25.7	-20.2	-11.7	.
COc1ccc(/C=N/NC(=O)c2cccnc2)cc1CN1CCCc2ccccc21	-13.1	18.3	28.3	6.3	-20.3	29.8	.
COc1ccccc1CNc1nc(NCc2cccs2)nc2ccsc12	-11.1	4.1	-0.5	42.2	-1.2	22.2	.
Cc1cccc(N2CCN(C(=O)C3CCN(c4ncnc5c4nc4n5CCCCC4)CC3)CC2)c1C	6.1	5.8	52.2*	64.8*	-14.3	79.9*	58.4*
COc1ccc2c(c1)[nH]c1c(=O)n(/N=C/C3C(C)C=C(C)CC3C)c(=O)[nH]c12 (configuration not stated)	7.7	12.0	58.5*	6.4	-13.4	-0.3	45.4*
Cc1cc(C)c2sc(N(CCCN(C)C)C(=O)c3ccc(S(=O)(=O)N(C)C4CCCCC4)cc3)nc2c1	-14.4	-9.2	106.6*	-24.2	42.2	-38.9	98.3*
Cc1cc(C)c2nc(NNC(=O)c3ccc(S(=O)(=O)N4CC(C)CC(C)C4)cc3)sc2c1 (configuration not stated)	-4.0	-36.1	94.1*	-0.4	9.0	14.6	98.8*
CC1=NN(c2nc(-c3ccc(C)cc3)cs2)C(=O)C1N=Nc1ccc(C(N)=O)cc1 (configuration not stated)	-66.1*	6.9	102.4*	-12.8	76.1*	28.6	30.4
CC1CCc2cc(F)ccc2N1C(=O)CSc1nnc2c(n1)[nH]c1ccc(F)cc12 (configuration not stated)	-35.9	3.2	99.8*	28.1	28.5	23.8	23.3
